39 compounds from ChEMBL document CHEMBL4296182, “CO-ADD screening of NIH NCI Diversity Set V” can be followed below.

The term Inhibition denotes the change of the read-out against control, counted positive when it falls.

The assay has as its system Staphylococcus aureus. Kind of assay: Antibacterial activity against Staphylococcus aureus MRSA ATCC 43300 (CO-ADD:GP_020); MIC in CAMBH media using NBS plates, by Resazurin F(560/590). The assay is classed as functional. The following applies: Concentration 20 uM, ASSAY_TEST Inhibition of Bacterial Growth, detection method Resazurin, Fluorescence (ex560/em590), MEDIA CAMHB, plate type 384well, CORNING #3640, time 18 hr. On the technique in general: Resazurin is reduced to fluorescent resorufin, in cell work by metabolically active cells.
Regarding `Cn1nc(N)c2ncc(C(Cl)(Cl)Cl)nc21`, the Inhibition is recorded as -7.62%. As for `CCOC(=O)Nc1ccc2[nH]c(-c3cscn3)nc2c1`, the Inhibition came out at 14.96%. The figure for `O=C(O)c1ccccc1C(=O)Nc1ccccc1[N+](=O)[O-]` is 3.12%.

On to `Cc1cccc(N2CCN(CC(O)COc3ccc(Cl)cc3)CC2)c1` (centres undefined), for which the Inhibition is reported as 13.02%. The figure for `O=[N+]([O-])/C=C/c1cc2ccccc2[nH]1` is 0.82%; for `c1ccc(Sc2ncnc3ccccc23)cc1` it is 3.09%.

Consider `CCCCOc1ccc(Nc2cc(Cl)ccc2C(=O)O)cn1`, for which the Inhibition amounted to 11.44%. For the compound `Cn1c(=O)c2c(nc(OCCc3ccccc3)n2C)n(C)c1=O`, the Inhibition is given as 6.63%.

Turning to `c1ccc(NN(Cc2ccncc2)c2ccccc2)cc1`, the Inhibition is on record as -5.2%.

`Nc1ncnc2c1ncn2C=C=CCO`: the Inhibition is on record as 13.44%. Next, `O=C1c2ccccc2C(=O)c2c(Nc3ccc(CCO)cc3)ccc(O)c21`: 19.9%; `Cc1ccc(C#CC(C)(O)C(C)(C)C)cn1` (centres undefined): 4.47%.

For `CCOc1cc2c(Cl)ncnc2c(OCC)c1OCC`, the Inhibition is reported as 4.34%. Next, `O=C(NC1(N2CCOCC2)CC1)c1ccc(Cl)cc1`: 6.77%; `CS(=O)(=O)Oc1ccc(Br)c2cccnc12`: 10.68%; `Cc1nnsc1C(=O)NCc1c(F)cccc1Cl`: -1.87%. The figure for `Cc1cccc(NC2=C(C#N)C(=O)NC3(CCCC3)S2)c1` is -0.83%. The figure for `CCOC(=O)C(=O)C1C(=O)Nc2ccccc21` (centres undefined) is 11.5%; for `C=CCNC(=S)NCC=C` it is 10.5%; for `C=CCOC(=O)/C=C\C(=O)NC(N)=O` it is 5.08%. As to `Cc1ccc(S(=O)(=O)N(C)C)cc1[N+](=O)[O-]`, the Inhibition is -7.75%. As for `COC(=O)C1CC(O)C(O)C(O)C1` (centres undefined), the Inhibition turned out to be 17.7%. Next, `COc1c(NC=O)c2c(c([N+](=O)[O-])c1OC)C(=O)OC2`: 1.34%; `CCCSc1ncnc2[nH]ncc12`: 4.5%. The figure for `CCCCOC(=O)c1cccnc1` is 2.44%; for `Cc1cc(NC(=O)c2ccccc2)c(Cl)cc1N` it is 13.14%; for `c1ccc(-c2nc(-c3ccccn3)nc(-c3ccccn3)n2)nc1` it is 2.88%. Next, `Cc1c(C(C)(C(=O)O)c2c(C)n(C)c3ccccc23)c2ccccc2n1C`: 11.46%; `O=C1NC(=O)C2(CCc3ccccc32)N1` (centres undefined): -0.71%; `Cn1ncc2c(Nc3ccc(Br)cc3)nc(Nc3ccc(Br)cc3)nc21`: 3.19%. Turning to `CC(C)(C)n1nc(C2CC2)cc1NC(=O)Nc1ccc(Cl)cc1`, the Inhibition is recorded as 0.51%. The figure for `CC1(C)OC2C(CO)OC(n3cnc4c(S)ncnc43)C2O1` (centres undefined) is 1.89%; for `CC1CO/C(=C2\C(=O)OCC2C)C1` (centres undefined) it is 4.79%; for `Cl.O=C(O)c1ccc(NCc2nc3ccccc3[nH]2)cc1` it is 0.21%. Next, `CCCC1OC(c2cc3c(cc2Cl)OCO3)OCC1CC` (centres undefined): 3.15%; `CC(C)(C)NC(=O)c1ccc(C(=O)NC(C)(C)C)cc1`: -9.07%; `Cc1nc2ccccc2nc1N1CCCC1`: 12.43%. Next, `Oc1cc(-c2nn[nH]n2)nc(O)n1`: 15.18%. Turning to `CC1=C2C3OC(=O)C(C)C3CCC2(C)C=C(Cl)C1=O` (centres undefined), the Inhibition was -4.99%.
